Reference: PubChem BioAssay AID431 (Sanford-Burnham Center for Chemical Genomics, 2006)
Screen size: about 63,000 compounds; about 1,100 (1.7%) were called active. The list comes from a sample in which actives are over-represented; it also holds similar structures and randomly drawn compounds. Entries with a potency or affinity are not part of this list. Unmarked numbers belong to inactive results.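 The calls were made as follows: active = compounds whose percent cytotoxicity in the single-dose primary screen, scaled between solvent and toxic-drug controls, exceeds 50; inactive = the rest.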

Experiment: cytotoxicity in KRAS-transformed pancreatic duct cells, primary screen, cell-based, fluorescence, HTS (AID 431);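 also: 0% = DMSO solvent wells and 100% = doxorubicin-treated wells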
Conditions: HPDE-C7K KRASV12 cells, Alamar Blue viability, 48 h; at 10 µM; stronger effect = higher value

Structure (SMILES)	cytotoxicity
O=C(NCc1ccccn1)Nc1ccc(Cl)c(Cl)c1	1.8%
COc1ccc(NC(=O)N2CCn3c2nc2ccccc23)cc1	-17.6%
CCN(CC(=O)Nc1ccc2c(c1)OCCO2)C(=O)C1CCCCC1	-7.3%
Cc1noc(C)c1COC(=O)C1CC(O)CN1S(=O)(=O)c1ccc(Cl)cc1 (centres undefined)	-5.6%
COC(=O)c1cc(NC(=O)C2CC=CCC2C(=O)O)cc(C(=O)OC)c1 (centres undefined)	-9.5%
Cc1ccc(-c2csc3ncnc(-n4nc(C)cc4N)c23)cc1	-8.1%
Cc1nc(C)c(-c2csc(NCc3ccco3)n2)s1	-14.9%
COc1cccc(S(=O)(=O)Nc2ccc(C(=O)NCc3ccco3)cc2)c1	-28.4%
N#CC(C(=O)NC1CCCCC1)c1nc2ccccc2nc1N1CCCCC1 (centres undefined)	-0.2%
COC(=O)c1cc(NC(=O)c2nccnc2C(=O)O)cc(C(=O)OC)c1	-2.1%
COc1ccc(OCC(=O)Nc2ccccc2C(=O)N2CCCC2)cc1	-0.2%
Cc1ccc(CNC(=O)CCS(=O)(=O)c2ccc(Br)s2)o1	-4.2%
COCCN(C(=O)Cc1cccs1)c1nnc(-c2ccncc2)s1	-16.9%
O=C(O)c1cc(C(=O)O)c(-c2ccccc2)c(C(=O)O)c1	-12.8%
OC1(c2cccc(C(F)(F)F)c2)CCN(c2ncnc3c2[nH]c2ccccc23)CC1	124% (active)
CC1CCCN(C(=O)Cn2nnc(-c3cccnc3)n2)C1 (centres undefined)	1%
CCOc1ccc(S(=O)(=O)Nc2cccnc2)cc1	4.6%
CCOC(=O)C1=C(N)n2c(s/c(=C/c3ccco3)c2=O)=C(C(=O)OC)C1c1ccco1 (centres undefined)	73.7% (active)
Cc1ccc2ncccc2c1NS(=O)(=O)c1ccccc1	-4.5%
CCOC(=O)c1cnc(SC2CC(=O)N(c3ccc(OC)c(OC)c3)C2=O)nc1N (centres undefined)	-9.5%
Cn1nc(-c2ccc(Cl)cc2)c2cc(C(=O)NCCCN3CCCC3)sc21	54.3% (active)
O=C(Nc1cccc(NC(=O)c2ccc(-c3cccc(Br)c3)o2)c1)c1ccco1	66.3% (active)
Cc1cccc(C)c1NC(=O)CSc1nnc(-c2ccoc2C)n1C	-5.8%
CCOC(=O)CSC1=C(C#N)C(c2ccco2)C(C(=O)OCc2ccccc2)=C(C)N1 (centres undefined)	61% (active)
COc1cccc(Oc2cn[nH]c2-c2ccc(OC)cc2O)c1	80.7% (active)

Structure (SMILES)	cytotoxicity
COc1ccc(CNC(=O)c2cc(-c3ccco3)on2)cc1	-5.9%
O/N=C1/CCCCc2sccc21	-23.7%
CCOC(=O)c1sc2nc(CSc3nc4ccccc4n3CC)[nH]c(=O)c2c1C	-11.3%
CCOC(=O)c1c(C)[nH]c(C(=O)OC/C(O)=C(\C#N)c2nc3ccccc3[nH]2)c1C	81.8% (active)
COC(=O)C1C(=O)C2=C(CC1C)NC(=O)CC2c1ccc(O)c(OC)c1 (centres undefined)	-9.5%
CCc1nnc(NC(=O)CSc2nc3c(cc2C#N)CCCC3)s1	8.4%
CCN=C1SC(CC(=O)Nc2sc3c(c2C#N)CCCC3)C(=O)N1CC (centres undefined)	-3.9%
C/C=C/c1ccc(OC)c(OC(C)=O)c1	1.5%
C=CCn1cnc2c(c1=O)c1nc3ccccc3nc1n2-c1ccc(Cl)cc1	0.8%
O=C1c2[nH]nc(-c3ccccc3O)c2C(c2cccc(Cl)c2)N1CC1CCCO1 (centres undefined)	38.2%
CC(C)Cn1c(CN2CCN(c3ccccc3F)CC2)nc2c1c(=O)[nH]c(=O)n2C	-9.3%
CCCOc1c(OC)cccc1C1CC(=O)Nc2cc3c(cc21)OCO3 (centres undefined)	9.6%
COc1ccc2nc(NCc3ccccc3)[nH]c2c1	39.9%
CCOC(=O)N1CCC(NC(=O)c2cc(C(=O)Nc3ccc(OCC)cc3)ccc2CO)CC1	1.5%
CCCCCn1c(N)c(C#N)c2nc3ccccc3nc21	2.3%
CCC(C)C1C(C#N)=C(N)Oc2n[nH]c(C)c21 (centres undefined)	7.5%
CCOC(=O)C1=C(CSc2nc3c(cc2C#N)CCC3)OC(N)=C(C#N)C1c1ccccc1 (centres undefined)	108% (active)
C=CCn1cnc2c(c1=O)c1nc3ccccc3nc1n2-c1ccc(C)cc1	13.4%
COc1ccc(CCNc2nc(-c3sc(N)nc3C)cs2)cc1OC	16.4%
O=C(Nc1ccccc1C(F)(F)F)N1CCN(c2ccc3nnc(-c4ccc(F)cc4)n3n2)CC1	1.9%
Cc1ccccc1-c1nnc2s/c(=C\c3ccc(N(C)C)cc3)c(=O)n12	3.5%
Cc1ccnc(NC(=O)CCC(=O)N(CC(=O)NC2CCCCC2)c2ccc3c(c2)OCO3)c1	-7.7%
COC(=O)COc1cccc(NC(=O)c2ccccc2)c1	-1.5%
C=CCOc1ccccc1/C=N/O	-4.8%
CCCCS(=O)(=O)/C=C\C=C/S(=O)(=O)CCCC	112% (active)

Structure (SMILES)	cytotoxicity
Cc1cccc(S(=O)(=O)C(C#N)c2nc3ccccc3nc2N2CCCC2)c1 (centres undefined)	-13.4%
CCS(=O)(=O)N1CCCC(C(=O)NCc2ccccc2Cl)C1 (centres undefined)	14.1%
COc1ccc(S(=O)(=O)n2nc(OC(=O)c3ccccc3)cc2N)cc1	0%
Nc1ccc(-n2c(N)c(C(=O)NCc3ccc4c(c3)OCO4)c3nc4ccccc4nc32)cc1	35.9%
OC(COc1ccc(Cl)c2ccccc12)CN1CCN(c2ccccn2)CC1 (centres undefined)	18.3%
C=CCn1c(SCC2=C(C(=O)OCC)C(C)NC(=O)N2)nnc1C1CCCCC1 (centres undefined)	-17.2%
COc1cccc(-c2nc(NCC3CCCO3)c3ccccc3n2)c1O (centres undefined)	55.1% (active)
COc1cccc(N(CC(=O)NC(C)(C)C)C(=O)C2CSC(=O)C2)c1 (centres undefined)	-24.1%
Cc1cc(NC(=O)CSc2nnc3c(C)cc4c(C)ccc(C)c4n23)no1	70.6% (active)
O=C(Nc1ccc(Cl)cc1)NC1CCS(=O)(=O)C1 (centres undefined)	-15%
Cc1ccc2[nH]c(=O)c(CN(Cc3ccccc3)Cc3nnnn3C3CCCC3)cc2c1	47.8%
Cc1ccc(S(=O)(=O)Nc2ccc3c(c2)nc2n3CCN(Cc3ccccc3)C2)cc1	6.9%
O=C(O)c1[nH]c2ccc(Cl)cc2c1CC(=O)N1CCN(C(=O)c2ccco2)CC1	3.2%
COc1cccc(CN(C)CC(=O)NC(=O)NCc2ccco2)c1	-9.5%
CCc1nnc(NC=C2C(=O)OC(C)(C)OC2=O)s1	-7.7%
CCOC(=O)c1[nH]c2ccccc2c1NC(=O)CN1CCCCC1	-11.1%
Cc1ccc(NCc2nnc3n2CCCCC3)cc1	-2.7%
O=C1NCC2=C1C(c1ccc(Br)cc1)Nc1ccccc1N2 (centres undefined)	-0.1%
CC1(C)COCN1S(=O)(=O)c1ccc(C(=O)Nc2nnc(-c3ccc(Cl)s3)o2)cc1	93.6% (active)
Cc1nc2c(c(=O)n1CCC1=CCCCC1)c1nc3ccccc3nc1n2/N=C/c1ccco1	63.1% (active)
O=C(Cc1cccs1)NCc1ccco1	6.7%
COc1ccccc1C(=O)Nc1nnc(-c2ccc(Cl)cc2)o1	-0.6%
O=C(Nc1ccc2oc(Cc3ccc(Cl)cc3)nc2c1)c1cccnc1	58.3% (active)
COc1cccc(C(=O)Nc2ccc(-c3nc4ccccc4o3)c(O)c2)c1	24.7%
COCCn1c(-c2ccc(Cl)cc2)cnc1SCC(=O)NCc1cccs1	-6.5%

Structure (SMILES)	cytotoxicity
CCCCNC(=O)c1sc(=S)n2c1[nH]c(=O)c1ccccc12	62.6% (active)
C=CCN1C(=O)c2ccccc2Sc2ccc(C(=O)N3CCN(C)CC3)cc21	-13.7%
CCOC(=O)Cc1nn2c(=O)cc(C)nc2s1	-0.8%
COc1cc(NS(=O)(=O)c2ccc(NC(=O)C3CCCO3)cc2)nc(OC)n1 (centres undefined)	-15.8%
N#CC(C(=O)OC1CCCCC1)c1nc2ccccc2nc1N1CCCCC1 (centres undefined)	5.4%
CN1CCN(c2nc(-c3cccnc3)nc3ccccc23)CC1	-10.1%
O=C1NC2(CCCCC2)N=C1c1ccccc1	0.3%
Cc1ccc(C)c(S(=O)(=O)C(C#N)c2nc3ccccc3nc2N2CCCC2)c1 (centres undefined)	14.7%
COc1ccc(NC(=O)CN(c2ccccc2)S(=O)(=O)N(C)C)cc1OC	-4.2%
CC(=O)C1=C(C)OC(N)=C(C#N)C1c1ccco1 (centres undefined)	-7.5%
Cc1cc(Nc2ccccc2)n(-c2nc3ccccc3[nH]2)n1	1.5%
O=C(O)CCS(=O)(=O)Cc1ccccc1F	1.1%
O=C(O)COc1ccc(Oc2ccccc2)cc1	10.4%
COc1ccc(NC(=O)CSc2nnc(-c3ccncc3)n2CC2CCCO2)c(OC)c1 (centres undefined)	-18.3%
Cc1sc2nc(CN3CCOCC3)nc(N3CCC(C(N)=O)CC3)c2c1C	2.3%
CCCC(C(=O)NC1CCCC1)N(C(=O)Cn1nnc(-c2ccc(C)o2)n1)C1CCCC1 (centres undefined)	-0.4%
Cc1ccc(C(=O)N(CC(=O)NC2CCCC2)Cc2cccs2)s1	5.4%
N=c1c(C(=O)NCc2ccc(F)cc2)cc2c(=O)n3ccccc3nc2n1Cc1ccco1	-3.9%
C=COCCNC(=O)C1CC(=O)N(c2ccc(C)cc2)C1 (centres undefined)	13.2%
CC1=C(C(=O)OCC2CCCO2)C(c2ccncc2)C2=C(CCCC2=O)N1 (centres undefined)	-3.4%
CCN(CC)S(=O)(=O)c1ccc2oc(C(=O)N3CCCCCC3)c(C)c2c1	7.8%
NC(=O)c1c(NC(=O)c2cccs2)sc2c1CCCCCC2	57.6% (active)
COc1ccc(C(=O)Oc2ccc3c(c2)OCO3)cc1OC	-16.2%
C=CCn1c(COc2ccccc2)nnc1SCC(=O)C(C)(C)C	8.4%
